Assay outcomes from PubChem BioAssay.
This is a sample that favours compounds with a hit; in the whole collection about 4.8% have one here.
Calb FLC: affects C. albicans growth with fluconazole; growth inhibition, % (no concentration beside the values); 0.57% of 300,000 active; C. albicans CaCi-2 (fluconazole-resistant clinical isolate) + fluconazole, Alamar Blue growth, 48 h; AID 1979;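 active means growth inhibition above about 58% in most replicates, limit read from the data, passing the limit was not always enough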;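 further: all wells also contain fluconazole at 8 µg/ml as a sub-toxic cotreatment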
Mdm2 MdmX PPI: disrupts the human Mdm2-MdmX interaction; 3% of 330,000 active; inhibition, % at 8 µM; O15151+Q00987; AID 485346; SaOS-2 split-luciferase Mdm2/MdmX complementation, luminescence;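 active means inhibition of at least 50% at 8 µM in the primary screen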
CSC inhib: blocks cancer stem cells | 1.1% of 300,000 active | cancer stem cell-like cells viability, luminescence | AID 2717 | inhibition, % at 7.5 µM; in the data active means inhibition above about 75%; tested in HMLE shEcad cells
Beta cell apopt: blocks beta cell apoptosis. INS-1E cytokine-induced death, ATP luminescence, 48 h; percent of positive-control rescue, neutral wells zero. protection from apoptosis, % (no concentration beside the values). 0.8% of 300,000 active;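 active means Every replicate reaches about 75%, or at least half do and their mean reaches it too, limit read from the data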;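 further: higher means more ATP so stronger rescue from cytokine killing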
MPTP block: blocks calcium-induced mitochondrial swelling; AID 602449; isolated mouse mitochondria, Ca2+ swelling absorbance, 30 min; inhibition, % at 10 µM; 1.4% of 360,000 active;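 active means inhibition of 50% or more, scaled per plate between neutral and stimulator controls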
Rh123 counter: membrane potential counter-screen of mitochondrial pore inhibitors. 78% of 5,000 active. shares compounds with MPTP block. isolated mitochondria, Rhodamine 123 fluorescence. inhibition, % at 10 µM. AID 624504; in the data active means inhibition above about 22%
MPTP swell DR: MPTP inhibition, dose response swelling confirmation; shares compounds with MPTP block; isolated mitochondria swelling, absorbance; IC50, µM; 58% of 780 active; in the data active means IC50 below about 20 µM
MPTP counter DR: counter-screen for mitochondrial permeability transition pore inhibitors, dose response. IC50, µM. shares compounds with MPTP block. 49% of 780 active. isolated mitochondria counterscreen, fluorescence read-out; in the data active means IC50 below about 80 µM
Large screens that a line does not name were inactive (follow-up assays come after a bar, where shown).

CCc1cc2c(NCc3ccccc3)nc(C)nc2s1	MPTP block 91.2 | Rh123 counter 64.6
NC(N)=NN=C(c1ccc(F)cc1)c1ccc(C(F)(F)F)cc1	MPTP block 70 (no result: Calb FLC, Mdm2 MdmX PPI, CSC inhib, Beta cell apopt) | Rh123 counter inactive | MPTP swell DR 4.8 | MPTP counter DR 41
Cc1cc(C)c(C(=O)/C=C/C=C/c2ccccc2)c(=O)[nH]1	none
Cc1ccc(-c2nsc(SCC(=O)Nc3ccc4c(c3)OCO4)n2)cc1	MPTP block 95.5 | Rh123 counter 88.6
Cc1[nH]c2ccccc2c1NC(=O)CN1CCN(c2cccc(C(F)(F)F)c2)CC1	none (no result: Calb FLC, CSC inhib)
CCOC(=O)c1sc(-c2ccccc2)cc1NC(=O)Nc1ccc([N+](=O)[O-])cc1	MPTP block 87 | Rh123 counter inactive | MPTP swell DR inactive | MPTP counter DR <2.5
Cc1ccc2c(c1)C1CN(C)CCC1N2C(=O)Nc1ccc(Cl)cc1 (stereo not given)	MPTP block 87 (no result: Mdm2 MdmX PPI, CSC inhib, Beta cell apopt) | Rh123 counter 94
Cc1[nH]n(-c2ccccc2)c(=O)c1-c1ccccc1	none
O=c1c2cnn(-c3ccccc3)c2ncn1Cc1ccco1	none
Cc1cccc(CNC(=O)C2CCC(=O)N(C3CC3)C2)c1 (stereo not given)	none
O=C(Nc1ccccc1)Nc1ncc([N+](=O)[O-])s1	Calb FLC inconclusive, MPTP block 88 (no result: CSC inhib, Beta cell apopt) | Rh123 counter 82
Cc1cccc(C(=O)NNC(=S)NC(=O)c2ccccc2)c1	none
Cc1c(NC(=O)CSc2nnc(-c3ccccc3F)o2)c(=O)n(-c2ccccc2)n1C	none (no result: Calb FLC, Mdm2 MdmX PPI, CSC inhib, Beta cell apopt)
c1ccc(CNc2ncnc3c2oc2ccccc23)nc1	none
CN(C)c1ccc(C=c2c3ccccc3n3c2cc(-c2ccccc2)[n+]3C)cc1	MPTP block 58 (no result: Calb FLC, Mdm2 MdmX PPI, CSC inhib, Beta cell apopt) | Rh123 counter 75
CCCc1nc(SC2CCCC2)c2c(=O)n(C)c(=O)n(C)c2n1	MPTP block 72 | Rh123 counter inactive | MPTP swell DR inactive | MPTP counter DR 70
COc1ccc(N2CCN(C(=O)Nc3cccc(C(F)(F)F)c3)CC2)cc1	none
Cc1ccc(C2C3=C(CC(C)(C)CC3=O)N=C3c4ccccc4C(=O)C32)cc1 (stereo not given)	Calb FLC 85, MPTP block 86 | Rh123 counter 63
O=C1NC(=Nc2ccc(Cl)cc2)SC1Cc1cc(Cl)ccc1Cl (stereo not given)	MPTP block 65 (no result: CSC inhib, Beta cell apopt) | Rh123 counter 84
CSc1cccc(CN2CCC(CO)(Cc3cccc(C(F)(F)F)c3)CC2)c1	MPTP block 72 | Rh123 counter inactive | MPTP swell DR 5.2 | MPTP counter DR 40
O=C(Nc1cccc(Cl)c1)c1ccc(F)c(S(=O)(=O)NCc2cccs2)c1	Calb FLC inconclusive, MPTP block 77 | Rh123 counter 84
CCCS(=O)(=O)NC(=O)C1(C)CCCN(C(=O)c2c(F)ccc(C)c2F)C1 (stereo not given)	none (no result: Calb FLC, Mdm2 MdmX PPI, CSC inhib, Beta cell apopt)
CCOC(=O)C1(Cc2cccc(OC)c2)CCN(Cc2ccc(C)s2)CC1	MPTP block 97 | Rh123 counter 85
S=C(NCCc1ccc(Cl)cc1)Nc1ccc(Cl)cc1Cl	MPTP block 86 | Rh123 counter 86
COc1ccc(NC(=O)c2cccc3cccnc23)cc1S(N)(=O)=O	none
O=C(Nc1cccc(C(F)(F)F)c1)N1CCN(C(=O)Nc2cccc(C(F)(F)F)c2)CC1	MPTP block 64 | Rh123 counter 71
CC(C)Oc1ccc(CN2CCC2(C)C(=O)NCc2cccc3ccccc23)cc1 (stereo not given)	none (no result: Calb FLC, Mdm2 MdmX PPI, CSC inhib, Beta cell apopt)
CCOC(=O)c1sc(NC(=O)c2ccco2)c(C#N)c1C	none
CCOC(=O)N1CCN(S(=O)(=O)c2ccc(C(=O)Nc3nnc(CC)o3)cc2)CC1	none (no result: CSC inhib)
S=C(NCCc1ccccn1)Nc1ccc(Cl)cc1	none
O=C(Nc1ccc(Cl)cc1)N1CCC(c2nc(-c3ccc(F)cc3)no2)CC1	MPTP block 90 | Rh123 counter 76
Cc1ccc(Nc2nc3nonc3[nH]c2=O)cc1C	MPTP block 69 | Rh123 counter 102
Nc1c(Cl)cc(-c2[nH]c3cc(C(=O)NCCO)ccc3c(=O)c2O)cc1Cl	none
CC12CCC(O)CC1=CCC1C2CCC2(C)C(c3ccn[nH]3)CCC12 (stereo not given)	MPTP block 56.6 (no result: Calb FLC, Mdm2 MdmX PPI, CSC inhib, Beta cell apopt) | Rh123 counter 88.2
Cc1ccc(C(=S)NCS(=O)(=O)c2ccc(C)cc2)cc1	Calb FLC inconclusive
Cc1nnc(SCc2cc(=O)[nH]c(/N=C(\N)Nc3ccccc3)n2)s1	none
CCCCc1ccc(NC(=S)NCc2cccc(OC)c2)cc1	MPTP block 70 | Rh123 counter 91
c1ccc(-c2cc(-c3nc4ccccc4[nH]3)c3ccccc3n2)cc1	Calb FLC inconclusive, MPTP block 98 | Rh123 counter 83
O=C(Nc1cc(S(=O)(=O)Nc2ccc(Cl)cc2)ccc1O)c1ccc(S(=O)(=O)N2CCCCCC2)cc1	MPTP block 91 | Rh123 counter 42
CC(=O)Nc1cccc(NC(=O)CSc2nc(C)c(C)c(C)c2C#N)c1	none
COc1cc(NC(=O)c2cccs2)ccc1NC(=O)Cc1ccccc1	none
COCC(C)n1c(C)cc(C(=O)CSc2nc3ccccc3c(=O)[nH]2)c1C (stereo not given)	MPTP block 76 | Rh123 counter 35
Cc1ccc(Cl)cc1NC(=O)Nc1cccs1	Calb FLC inconclusive, MPTP block 87 | Rh123 counter 86
S=c1[nH]nc(COc2ccccc2)n1/N=C/C=C/c1ccccc1	none
CCCCCCn1c(=O)c(Cc2ccccc2)c(O)c2ccccc21	MPTP block 58 (no result: CSC inhib) | Rh123 counter 59
Cc1ccc(NC(=O)Cc2cccs2)cc1Cl	none
O=[N+]([O-])c1ccc(Br)c(CN2CCN(c3ncc(Cc4ccccc4)cn3)CC2)c1	none (no result: Calb FLC, Mdm2 MdmX PPI, CSC inhib, Beta cell apopt)
CCN(CC)C(=O)C1CCCN(C(=O)c2cc(COc3ccc4ncccc4c3)on2)C1 (stereo not given)	none (no result: Beta cell apopt)
CCOC(=O)C1CCCN(S(=O)(=O)c2ccc(S(=O)(=O)N(CC)CC)cc2)C1 (stereo not given)	Beta cell apopt 110, MPTP block 97 (no result: CSC inhib) | Rh123 counter 102
Cc1cc(NC(=O)c2cc(-c3ccccc3C)nc3ccccc23)no1	none
COc1ccc2sc(N(CCCN(C)C)C(=O)c3ccc(C(=O)c4ccccc4)cc3)nc2c1	MPTP block 79.6 (no result: Beta cell apopt) | Rh123 counter inactive | MPTP swell DR 13.9 | MPTP counter DR 64
COc1ccc(C2CC(c3ccccc3)=NN2c2ccc(S(N)(=O)=O)cc2)cc1 (stereo not given)	none
CN(C)S(=O)(=O)c1cccc(NC(=S)Nc2ccc(Cl)cc2Cl)c1	MPTP block 90 | Rh123 counter 93
CC(=O)c1ccc(NC(=S)Nc2ccc(Br)c(Cl)c2)cc1	MPTP block 96 (no result: CSC inhib) | Rh123 counter 100
